# Data as given in PubChem BioAssay (NCI).
# Where “and” joins values, the source holds several entries; their conditions need not be identical. Equal values may be shown once. About 79,000 compounds went through this panel and 15% of them were active in at least one assay; those are over-represented in the sample as a whole. More than one record can exist for a structure, and the calls need not agree. Calls of active or inactive are those of the source. No stated cut-off is given here; in the data, active means growth inhibition above about 70%; inactive means the rest.
# How the values were obtained:
# [1] = NCI Yeast Anticancer Drug Screen. Data for the rad50 strain (AID 155);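 further: 0% = growth of vehicle-only cultures of the same strain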; settings: S. cerevisiae rad50 strain growth inhibition, stronger effect = higher value
# How it was run: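 Cells are treated with compound, grown, and their growth is then scored against vehicle-only cultures of the same repair-deficient yeast strain.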
# [2] = NCI Yeast Anticancer Drug Screen. Data for the mec2-1 strain (AID 157); settings: S. cerevisiae mec2-1 strain, stronger effect = higher value
# How it was run: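 Each compound was tested on mec2-1 yeast, a strain altered in DNA damage repair or cell cycle control. Growth inhibition is reported relative to vehicle.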
# [3] = NCI Yeast Anticancer Drug Screen. Data for the cln2 rad14 strain (AID 165);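 further: 0% = growth equal to vehicle treated cultures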; settings: S. cerevisiae cln2 rad14 strain, stronger effect = higher value
# How it was run: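 Test compounds were added to cln2 rad14 yeast cultures; inhibition of growth was then determined by comparison with vehicle treatment.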
# [4] = NCI Yeast Anticancer Drug Screen. Data for the bub3 strain (AID 167); settings: S. cerevisiae bub3 mutant strain, stronger effect = higher value
# How it was run: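 Part of a panel of yeast mutants defective in DNA damage repair or cell cycle regulation. Each strain is grown with compound, and inhibition is calculated relative to solvent-treated cultures.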
# [5] = NCI Yeast Anticancer Drug Screen. Data for the mlh1 rad18 strain (AID 175); settings: S. cerevisiae mlh1 rad18 strain growth inhibition, stronger effect = higher value
# How it was run: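 Inhibition values reflect reduced growth of mutant yeast versus vehicle-treated controls following compound exposure; the mutations affect DNA damage repair.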
# [6] = NCI Yeast Anticancer Drug Screen. Data for the sgs1 mgt1 strain (AID 161);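 further: 0% = growth of cultures given vehicle only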; settings: S. cerevisiae sgs1 mgt1 strain, stronger effect = higher value
# How it was run: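 Test agents were incubated with a DNA-repair-mutant yeast strain. Growth was then read and compared against vehicle-treated controls.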
# [7] = at 5.0 µM (retest, dose inferred, filed as 0.5)
# [8] = at 50.0 µM (retest, dose inferred, filed as 5.0)
Structure (SMILES),"growth inhibition [1, 7]","growth inhibition [1, 8]",growth inhibition ([1]; at 50.0 µM),"growth inhibition [2, 7]","growth inhibition [2, 8]",growth inhibition ([2]; at 50.0 µM),"growth inhibition [3, 7]","growth inhibition [3, 8]",growth inhibition ([3]; at 50.0 µM),"growth inhibition [4, 7]","growth inhibition [4, 8]",growth inhibition ([4]; at 50.0 µM),"growth inhibition [5, 7]","growth inhibition [5, 8]",growth inhibition ([5]; at 50.0 µM),"growth inhibition [6, 7]","growth inhibition [6, 8]",growth inhibition ([6]; at 50.0 µM)
CCNc1ncc2ccccc2c1-c1ccc(N2CCN(CCCl)CC2)cc1,15% (inactive),93% (active),97.8% (active),13% (inactive),89% (active),74% (active),2% (inactive),90% (active),93.5% (active),13% (inactive),95% (active),97.2% (active),8% (inactive),97% (active),98% (active),–,–,–
c1ccc2c(c1)CCc1c-2[nH]c2ccccc12,-67% (inactive),79% (active),72.2% (active),-8% (inactive),77% (active),36.4% (inactive),–,–,–,-48% (inactive),87% (active),89.8% (active),-43% (inactive),83% (active),83.2% (active),-9% (inactive),90% (active),71.7% (active)
CCOP(=O)(OCC)Oc1cc(C)c(SC#N)c(C)c1,-6% (inactive),-7% (inactive),29.6% (inactive),–,–,–,-7% (inactive),-6% (inactive),66.3% (inactive),-3% (inactive),18% (inactive),53.7% (inactive),–,–,–,10% (inactive),25% (inactive),17.1% (inactive)
c1ccncc1,17% (inactive),20% (inactive),–,-2% (inactive),7% (inactive),–,–,–,–,-3% (inactive),6% (inactive),–,8% (inactive),32% (inactive),–,-4% (inactive),19% (inactive),–
[Ni+2].[O-][Cl+3]([O-])([O-])O.c1ccc([PH+](CC[PH+](c2ccccc2)c2ccccc2)c2ccccc2)cc1.c1ccc([PH+](CC[PH+](c2ccccc2)c2ccccc2)c2ccccc2)cc1,–,–,–,-1% (inactive),12% (inactive),41.8% (inactive),3% (inactive),-3% (inactive),9.05% (inactive),4% (inactive),31% (inactive),43.9% (inactive),3% (inactive),26% (inactive),72% (active),1% (inactive),32% (inactive),59.2% (inactive)
C[C@H]1CCC/C=C/[C@@H]2C[C@H](O)C[C@H]2[C@H](O)/C=C/C(=O)O1,5% (inactive) and 15% (inactive),98% (active) and 99% (active),–,10% (inactive) and 26% (inactive),99% (active) and 100% (active),–,7% (inactive) and 27% (inactive),99% (active),–,4% (inactive) and 31% (inactive),97% (active) and 98% (active),90.8% (active) and 1.65% (inactive) and 90.9% (active),17% (inactive) and 42% (inactive),99% (active),90.8% (active) and 13.7% (inactive) and 39% (inactive),13% (inactive) and 21% (inactive),99% (active),90.3% (active) and 5.45% (inactive) and 90.8% (active)
Clc1ccc2c(NCCCCN3OC3c3ccccc3)ccnc2c1 (stereo not given),30% (inactive),67% (inactive),58.2% (inactive),22% (inactive),56% (inactive),48.6% (inactive),11% (inactive),32% (inactive),11.3% (inactive),24% (inactive),43% (inactive),34.2% (inactive),30% (inactive),84% (active),35.2% (inactive),–,–,–
CSc1ccc2c(c1)c(CCN)c(C)n2Cc1ccccc1Cl,3% (inactive),100% (active),99.5% (active),0% (inactive),100% (active),99.5% (active),-31% (inactive),98% (active),98.5% (active),-7% (inactive),99% (active),99.5% (active),13% (inactive),99% (active),99.4% (active),–,–,–
c1ccc(-c2ccccn2)nc1,-4% (inactive) and 2% (inactive),76% (active) and 90% (active),79.8% (active) and 81.1% (active),0% (inactive) and 1% (inactive),53% (inactive) and 61% (inactive),70.9% (active) and 55.6% (inactive),4% (inactive) and -5% (inactive),61% (inactive) and 51% (inactive),29.1% (inactive) and 21.4% (inactive),-23% (inactive) and 0% (inactive),87% (active) and 86% (active),82.5% (active) and 64.2% (inactive),-3% (inactive) and 2% (inactive),85% (active) and 84% (active),68% (inactive) and 75.9% (active),–,–,–
CC(Cc1ccccc1)N(C)Cc1ccc(-c2ccccc2)o1 (stereo not given),–,–,–,7% (inactive),75% (active),34% (inactive),16% (inactive),88% (active),14.6% (inactive),6% (inactive),96% (active),20.6% (inactive),12% (inactive),91% (active),81.3% (active),–,–,–
COc1cc2c(cc1OC)C13CCN4CC5=CCOC6CC(=O)N2C1C6C5CC43 (stereo not given) (tested in a mixture with another compound),-6% (inactive),-24% (inactive),7.15% (inactive) [middle of 6 runs],-2% (inactive),1% (inactive),–,-3% (inactive),2% (inactive),–,0% (inactive),-2% (inactive),-1.4% (inactive) [middle of 6 runs],-2% (inactive),-4% (inactive),–,-13% (inactive),-8% (inactive),–
NC1=C(c2nc(-c3ccccc3)cs2)C(c2ccc(Br)cc2)c2c(c3ccccc3oc2=O)O1 (stereo not given),5% (inactive),99% (active),0.8% (inactive),6% (inactive),100% (active),29.2% (inactive),3% (inactive),99% (active),42.4% (inactive),4% (inactive),99% (active),28.8% (inactive),6% (inactive),99% (active),46.1% (inactive),–,–,–
COc1ccc2c(c1O)C13CCN(C)C(C2)C12C=CC(=O)C3c1c(O)ccc(O)c12 (stereo not given),-2% (inactive),59% (inactive),76.7% (active),13% (inactive),66% (inactive),66.5% (inactive),–,–,–,-8% (inactive),55% (inactive),48.7% (inactive),17% (inactive),88% (active),84.5% (active),17% (inactive),77% (active),89.3% (active)
CCC(C)c1cc([N+](=O)[O-])cc([N+](=O)[O-])c1O (stereo not given),–,–,–,-31% (inactive),24% (inactive),66.2% (inactive),-9% (inactive),44% (inactive),69.9% (inactive),-58% (inactive),19% (inactive),80.1% (active),-123% (inactive),40% (inactive),85.5% (active),-50% (inactive),60% (inactive),86% (active)
O=C1C2CCN(CC2)C1CN1CCOCC1 (stereo not given),15% (inactive),22% (inactive),88.3% (active),–,–,–,10% (inactive),11% (inactive),19.2% (inactive),-1% (inactive),2% (inactive),89.1% (active),10% (inactive),16% (inactive),–,3% (inactive),8% (inactive),87.2% (active)
C[n+]1c(/C=C/c2ccc(O)c3ncccc23)[se]c2ccccc21,22% (inactive),93% (active),93.4% (active),2% (inactive),90% (active),93.5% (active),11% (inactive),88% (active),92% (active),2% (inactive),91% (active),93% (active),43% (inactive),90% (active),93.4% (active),–,–,–
c1ccc([CH2][Pb]([c]2ccccc2)([c]2ccccc2)[c]2ccccc2)cc1,96% (active),96% (active),97.2% (active),–,–,–,95% (active),95% (active),98.5% (active),98% (active),97% (active),99% (active),97% (active),97% (active),99.2% (active),97% (active),98% (active),98.7% (active)
ClCC[N+]12CC[N+](CCCl)(CC1)C2,59% (inactive),97% (active),–,50% (inactive),98% (active),–,75% (active),98% (active),–,82% (active),98% (active),–,47% (inactive),97% (active),–,86% (active),99% (active),–
NC(CS)C(=O)O (stereo not given),–,–,-4.8% (inactive) and 31.9% (inactive) and -26% (inactive),–,–,-7.5% (inactive) and -9.05% (inactive) and -3.1% (inactive),–,–,-0.4% (inactive) and 7.6% (inactive) and -1.55% (inactive),–,–,-17.2% (inactive) and 25.6% (inactive) and -38.2% (inactive),–,–,-8.1% (inactive) and 13.2% (inactive) and 1.75% (inactive),–,–,-7.95% (inactive) and 28.4% (inactive) and -35.2% (inactive)
CCN(CCCl)c1ccc(/C=C/C2=[N+](C)c3ccccc3C2(C)C)c(C)c1,–,–,–,-1% (inactive),99% (active),98.2% (active),-4% (inactive),97% (active),71.5% (active),-6% (inactive),99% (active),99.2% (active),-1% (inactive),98% (active),60.8% (inactive),-8% (inactive),98% (active),96.8% (active)
CCCCCC(O)C1C(=O)OC(C)C(O)/C=C/C=C/C=C/C=C/C=C(\C)C(O)C(O)C(O)CC(O)CC(O)CC(O)CC(O)CC1O (stereo not given),–,–,-5.85% (inactive) and -8.05% (inactive) and -2.3% (inactive),–,–,-36.5% (inactive) and -20% (inactive) and -0.45% (inactive),–,–,-14.2% (inactive) and -5% (inactive) and -4.05% (inactive),–,–,-2.15% (inactive) and 4.5% (inactive) and 11% (inactive),–,–,17.9% (inactive) and -47.9% (inactive) and 0.55% (inactive),–,–,-2.25% (inactive) and -8.45% (inactive) and -33% (inactive)
CC(=O)OCC12CCC(C)=CC1OC1C3(O)N=C(C)OC3C2(C)C12CO2 (stereo not given),–,–,–,28% (inactive),55% (inactive),69% (inactive),38% (inactive),64% (inactive),56.3% (inactive),18% (inactive),69% (inactive),41.9% (inactive),46% (inactive),75% (active),18.4% (inactive),46% (inactive),76% (active),41% (inactive)
NC(c1ccccc1)C(O)c1ccccc1 (stereo not given),–,–,2.1% (inactive) [middle of 4 runs],–,–,3.2% (inactive) [middle of 4 runs],–,–,–,–,–,–,–,–,-10.7% (inactive) [middle of 4 runs],–,–,10.7% (inactive) [middle of 4 runs]
